Where “and” joins values, the source holds several entries; their conditions need not be identical. Identical values can stand only once. Inconclusive results are not listed. A structure can be active in one record and inactive in another. Calls of active or inactive are those of the source. The calls were made as follows, unless noted: active = hit-call score of the fitted dose curve at least 0.9, where 1 is the maximum; inactive = score below 0.9.
Tests used:
[1] = target: human RAR-related Orphan Receptor beta (RORb), RORB (gene 6096) (UniProt Q92753); test: ATG_RORb_TRANS: Attagene TRANS-FACTORIAL HepG2 Assay for human RAR-related Orphan Receptor beta (RORb) (AID 2283010; active = hit-call score of the fitted dose curve at least 0.9, where 1 is the maximum)
Sequence of human RAR-related Orphan Receptor beta (RORb), RORB (gene 6096) (Q92753 whole entry, looked up, the tested form may be a part): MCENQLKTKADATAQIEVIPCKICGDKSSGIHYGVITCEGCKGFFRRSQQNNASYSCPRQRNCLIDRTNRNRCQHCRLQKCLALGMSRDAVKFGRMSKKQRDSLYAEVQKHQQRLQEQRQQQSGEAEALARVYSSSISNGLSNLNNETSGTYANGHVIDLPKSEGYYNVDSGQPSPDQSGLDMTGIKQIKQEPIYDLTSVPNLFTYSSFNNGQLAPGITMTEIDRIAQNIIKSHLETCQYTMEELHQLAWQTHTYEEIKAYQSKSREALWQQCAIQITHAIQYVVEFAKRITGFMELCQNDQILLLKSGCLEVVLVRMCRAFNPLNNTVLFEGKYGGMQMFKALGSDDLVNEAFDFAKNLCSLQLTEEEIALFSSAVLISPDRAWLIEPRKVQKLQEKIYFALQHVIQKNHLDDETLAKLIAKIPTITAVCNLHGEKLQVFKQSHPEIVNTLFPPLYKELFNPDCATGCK
In short: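 Transfect HepG2 with multiple GAL4-UAS reporter transcription units; dose chemicals for 24 h; isolate RNA, reverse-transcribe and PCR-amplify reporter sequences; label, digest and resolve fragments by capillary electrophoresis; fit increases relative to DMSO.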

[2] = read-out: E-selectin (Homo sapiens) (UniProt P16581); test: BSK_3C_Eselectin: BioMAP Diversity Plus: 3C Assay for Eselectin Biomarker Activity (AID 2283015); details: primary human endothelial cells (HUVEC); actives raise or lower the signal
In short: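 HUVEC, 3C stimulation; compound exposure 24 h; E-selectin by ELISA; gain- or loss-of-signal fitted bidirectionally vs DMSO baseline.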

[3] = read-out: Interleukin-1 alpha (IL1a), IL1A (gene 3552); test: BSK_BE3C_IL1a: BioMAP Diversity Plus: BE3C Assay for Interleukin-1 alpha (IL1a) Biomarker Activity (AID 2283016); details: primary human bronchial epithelial cells; actives raise or lower the signal
In short: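 Signal from IL-1a ELISA, taken 24 h after chemical dosing of human bronchial epithelial cells, is compared with DMSO as baseline using bidirectional curve fitting.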

[4] = read-out: Monocyte Chemoattractant Protein-1 (MCP1), CCL2 (gene 6347); test: BSK_3C_MCP1: BioMAP Diversity Plus: 3C Assay for Monocyte Chemoattractant Protein-1 (MCP1) Biomarker Activity (AID 2283017); details: primary human endothelial cells (HUVEC); actives raise or lower the signal
In short: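 HUVEC, 3C system; 24 h chemical exposure; MCP-1 by ELISA; bidirectional curve fit vs DMSO baseline.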

[5] = read-out: Monocyte Chemoattractant Protein-1 (MCP1), CCL2 (gene 6347); test: BSK_4H_MCP1: BioMAP Diversity Plus: 4H Assay for Monocyte Chemoattractant Protein-1 (MCP1) Biomarker Activity (AID 2283018); details: primary human endothelial cells (HUVEC); actives raise or lower the signal
In short: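 Endothelial cells from umbilical vein were treated with test chemical, then after 24 h MCP-1 levels were quantified by ELISA; endpoint values came from bidirectional fitting with DMSO as baseline of activity.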

[6] = read-out: Human Leukocyte Antigen - DR isotype (HLADR), HLA-DRA (gene 3122); test: BSK_3C_HLADR: BioMAP Diversity Plus: 3C Assay for Human Leukocyte Antigen - DR isotype (HLADR) Biomarker Activity (AID 2283019); details: primary human endothelial cells (HUVEC); actives raise or lower the signal
In short: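 HUVEC, 3C stimulation, 24 h post-dose; HLA-DR by ELISA; bidirectional curve fit vs DMSO baseline; gain or loss of signal scored.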

[7] = read-out: Interleukin-8 (IL8), CXCL8 (gene 3576); test: BSK_3C_IL8: BioMAP Diversity Plus: 3C Assay for Interleukin-8 (IL8) Biomarker Activity (AID 2283020); details: primary human endothelial cells (HUVEC); actives raise or lower the signal
In short: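 Endothelial primary cells of human umbilical vein origin are dosed with chemical; after 24 h the IL-8 biomarker is measured by ELISA, and concentration–response is fitted in both directions versus DMSO.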

[8] = read-out: Monokine induced gamma interferon (MIG), CXCL9 (gene 4283); test: BSK_3C_MIG: BioMAP Diversity Plus: 3C Assay for Monokine induced gamma interferon (MIG) Biomarker Activity (AID 2283021); details: primary human endothelial cells (HUVEC); actives raise or lower the signal;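 as to AC50: MIG protein level measured by immunoassay in the treated endothelial cultures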
In short: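 Endothelial primary cells (human umbilical vein) are dosed with test chemical in the 3C system. MIG levels are measured by ELISA at 24 h and fitted in both directions relative to DMSO.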

[9] = target: human Vitamin D Receptor (VDR), VDR (gene 7421) (UniProt P11473); test: ATG_VDR_TRANS: Attagene TRANS-FACTORIAL HepG2 Assay for human Vitamin D Receptor (VDR) (AID 2283022; active = hit-call score of the fitted dose curve at least 0.9, where 1 is the maximum)
Sequence of human Vitamin D Receptor (VDR), VDR (gene 7421) (P11473 whole entry, looked up, the tested form may be a part): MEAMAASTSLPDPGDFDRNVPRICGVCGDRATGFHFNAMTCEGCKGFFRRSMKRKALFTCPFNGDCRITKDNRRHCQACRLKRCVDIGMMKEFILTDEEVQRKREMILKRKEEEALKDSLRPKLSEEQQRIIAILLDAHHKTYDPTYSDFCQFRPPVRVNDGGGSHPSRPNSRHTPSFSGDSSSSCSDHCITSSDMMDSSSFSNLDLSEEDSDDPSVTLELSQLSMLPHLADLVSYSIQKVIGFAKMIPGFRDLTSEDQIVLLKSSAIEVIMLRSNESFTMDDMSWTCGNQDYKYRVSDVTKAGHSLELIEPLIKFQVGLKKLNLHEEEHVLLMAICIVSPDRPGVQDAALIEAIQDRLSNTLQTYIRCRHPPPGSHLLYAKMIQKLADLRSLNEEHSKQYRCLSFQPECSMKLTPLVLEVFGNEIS
In short: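 RT-PCR/capillary electrophoresis read-out of reporter mRNA induction in transiently transfected HepG2; 24 h dosing; chimeric NR-Gal4 (TRANS format); gain-of-signal fit against DMSO baseline.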

[10] = BSK_3C_SRB: Viability Assessment in the BioMAP Diversity Plus: 3C Assay (AID 2283023); details: primary human endothelial cells (HUVEC);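 also: fitted both ways against DMSO so a hit may be signal rise or drop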
In short: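 HUVEC, 24 h post-dose; 10% TCA fix, 0.1% SRB stain, A560 nm. Bidirectional curve fit vs DMSO negative control.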

[11] = read-out: Matrix Metallopeptidase 1 (MMP1), MMP1 (gene 4312); test: BSK_BE3C_MMP1: BioMAP Diversity Plus: BE3C Assay for Matrix Metallopeptidase 1 (MMP1) Biomarker Activity (AID 2283024); details: primary human bronchial epithelial cells; actives raise or lower the signal
In short: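 MMP1 signal, measured by ELISA after a 24 h chemical exposure of human primary bronchial epithelial cells, is analysed with bidirectional fitting using DMSO as negative control.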

[12] = BSK_4H_SRB: Viability Assessment in the BioMAP Diversity Plus: 4H Assay (AID 2283027); details: primary human endothelial cells (HUVEC);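 also: cells exposed to compound for 24 h before staining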;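 as to AC50: curves fitted both ways versus DMSO so AC50 may be loss or gain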
In short: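 Cytotoxicity readout: sulforhodamine B (0.1%) staining of total protein after 10% TCA fixation, measured at 560 nm in human umbilical vein endothelium at 24 h. DMSO set the baseline; fitting was bidirectional.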

[13] = BSK_BE3C_SRB: Viability Assessment in the BioMAP Diversity Plus: BE3C Assay (AID 2283028); details: primary human bronchial epithelial cells;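 as to AC50: fitted both ways so AC50 may mark signal gain or loss versus DMSO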
In short: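 Primary human bronchial epithelium; chemical dosing, 24 h; 10% TCA fix, 0.1% SRB stain, A560; bidirectional fit vs DMSO baseline.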

[14] = read-out: Thrombomodulin, THBD (gene 7056); test: BSK_3C_Thrombomodulin: BioMAP Diversity Plus: 3C Assay for Thrombomodulin Biomarker Activity (AID 2283029); details: primary human endothelial cells (HUVEC); actives raise or lower the signal
In short: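 Endothelial cells from umbilical vein are dosed with test chemical and incubated 24 h. Thrombomodulin is then quantified by ELISA, with DMSO serving as negative control and activity baseline.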

[15] = target: human RAR-related Orphan Receptor gamma (RORg), RORC (gene 6097) (UniProt P51449); test: ATG_RORg_TRANS: Attagene TRANS-FACTORIAL HepG2 Assay for human RAR-related Orphan Receptor gamma (RORg) (AID 2283011; active = hit-call score of the fitted dose curve at least 0.9, where 1 is the maximum)
Sequence of human RAR-related Orphan Receptor gamma (RORg), RORC (gene 6097) (P51449 whole entry, looked up, the tested form may be a part): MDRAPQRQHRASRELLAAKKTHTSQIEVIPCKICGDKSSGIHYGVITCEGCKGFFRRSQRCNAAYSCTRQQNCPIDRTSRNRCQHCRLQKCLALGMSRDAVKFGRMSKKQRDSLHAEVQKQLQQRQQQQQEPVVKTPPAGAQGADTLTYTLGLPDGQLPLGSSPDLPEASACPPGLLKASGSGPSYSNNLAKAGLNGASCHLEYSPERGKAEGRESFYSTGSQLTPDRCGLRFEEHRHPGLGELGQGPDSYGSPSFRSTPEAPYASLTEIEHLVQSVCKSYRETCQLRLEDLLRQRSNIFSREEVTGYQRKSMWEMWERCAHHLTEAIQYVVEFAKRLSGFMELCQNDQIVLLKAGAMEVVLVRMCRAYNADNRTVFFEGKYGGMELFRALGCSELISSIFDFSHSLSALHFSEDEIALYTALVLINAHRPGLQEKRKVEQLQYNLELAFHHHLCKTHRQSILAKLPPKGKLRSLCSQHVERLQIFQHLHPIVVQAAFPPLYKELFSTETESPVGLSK
In short: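 Transient MRTU transfection of HepG2 (TRANS format, exogenous NR-Gal4 chimera). 24 h dosing. Total RNA → oligo(dT) RT → PCR → 6-FAM labelling → HpaI cut → CE. Gain vs DMSO.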

[16] = target: Retinoic acid receptor RXR-alpha (Homo sapiens) (UniProt P19793); test: ATG_RXRa_TRANS: Attagene TRANS-FACTORIAL HepG2 Assay for human Retinoid X Receptor alpha (RXRa) (AID 2283012; active = hit-call score of the fitted dose curve at least 0.9, where 1 is the maximum)
Sequence of Retinoic acid receptor RXR-alpha (Homo sapiens) (P19793 whole entry, looked up, the tested form may be a part): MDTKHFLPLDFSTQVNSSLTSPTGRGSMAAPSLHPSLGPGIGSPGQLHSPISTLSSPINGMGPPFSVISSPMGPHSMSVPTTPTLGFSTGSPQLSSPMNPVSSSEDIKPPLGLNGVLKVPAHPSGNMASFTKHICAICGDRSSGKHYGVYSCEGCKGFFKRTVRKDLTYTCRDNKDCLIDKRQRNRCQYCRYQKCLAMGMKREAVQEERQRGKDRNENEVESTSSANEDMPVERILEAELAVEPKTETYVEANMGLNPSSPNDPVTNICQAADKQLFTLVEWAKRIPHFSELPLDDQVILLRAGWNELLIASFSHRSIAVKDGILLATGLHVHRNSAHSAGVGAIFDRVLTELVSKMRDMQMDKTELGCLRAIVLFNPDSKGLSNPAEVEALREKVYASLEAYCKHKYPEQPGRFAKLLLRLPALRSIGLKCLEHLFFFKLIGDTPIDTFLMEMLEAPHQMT
In short: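 Measures exogenous chimeric NR-GAL4 activity in transfected HepG2 liver cells after 24 h of dosing. Induced reporter mRNA was detected by RT-PCR with capillary electrophoresis, and gain of signal was analysed against DMSO.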

[17] = target: human Retinoid X Receptor beta (RXRb), RXRB (gene 6257) (UniProt P28702); test: ATG_RXRb_TRANS: Attagene TRANS-FACTORIAL HepG2 Assay for human Retinoid X Receptor beta (RXRb) (AID 2283013; active = hit-call score of the fitted dose curve at least 0.9, where 1 is the maximum)
Sequence of human Retinoid X Receptor beta (RXRb), RXRB (gene 6257) (P28702 whole entry, looked up, the tested form may be a part): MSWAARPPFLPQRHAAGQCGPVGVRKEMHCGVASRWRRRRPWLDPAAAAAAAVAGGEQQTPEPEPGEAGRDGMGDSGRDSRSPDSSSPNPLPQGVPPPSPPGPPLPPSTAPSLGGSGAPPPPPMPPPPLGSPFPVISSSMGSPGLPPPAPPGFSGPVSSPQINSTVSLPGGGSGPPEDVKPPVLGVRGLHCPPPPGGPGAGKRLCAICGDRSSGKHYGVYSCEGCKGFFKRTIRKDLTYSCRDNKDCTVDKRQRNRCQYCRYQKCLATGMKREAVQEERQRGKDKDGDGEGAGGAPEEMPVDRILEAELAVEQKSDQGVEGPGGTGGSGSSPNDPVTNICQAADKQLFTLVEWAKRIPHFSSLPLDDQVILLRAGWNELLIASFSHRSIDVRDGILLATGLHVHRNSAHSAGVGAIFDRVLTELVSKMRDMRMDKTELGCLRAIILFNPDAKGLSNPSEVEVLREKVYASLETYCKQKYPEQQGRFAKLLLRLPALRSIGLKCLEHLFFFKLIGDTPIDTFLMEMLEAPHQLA
In short: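 Chimeric receptor-Gal4 activity was assessed in transiently transfected human HepG2 cells after 24 h exposure. Transcripts from GAL4-UAS reporters were quantified by fluorescent RT-PCR and capillary electrophoresis, with DMSO as negative control and baseline.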

[18] = target: human Thyroid Receptor alpha (THRa1), THRA (gene 7067) (UniProt P10827); test: ATG_THRa1_TRANS: Attagene TRANS-FACTORIAL HepG2 Assay for human Thyroid Receptor alpha (THRa1) (AID 2283014; active = hit-call score of the fitted dose curve at least 0.9, where 1 is the maximum)
Sequence of human Thyroid Receptor alpha (THRa1), THRA (gene 7067) (P10827 whole entry, looked up, the tested form may be a part): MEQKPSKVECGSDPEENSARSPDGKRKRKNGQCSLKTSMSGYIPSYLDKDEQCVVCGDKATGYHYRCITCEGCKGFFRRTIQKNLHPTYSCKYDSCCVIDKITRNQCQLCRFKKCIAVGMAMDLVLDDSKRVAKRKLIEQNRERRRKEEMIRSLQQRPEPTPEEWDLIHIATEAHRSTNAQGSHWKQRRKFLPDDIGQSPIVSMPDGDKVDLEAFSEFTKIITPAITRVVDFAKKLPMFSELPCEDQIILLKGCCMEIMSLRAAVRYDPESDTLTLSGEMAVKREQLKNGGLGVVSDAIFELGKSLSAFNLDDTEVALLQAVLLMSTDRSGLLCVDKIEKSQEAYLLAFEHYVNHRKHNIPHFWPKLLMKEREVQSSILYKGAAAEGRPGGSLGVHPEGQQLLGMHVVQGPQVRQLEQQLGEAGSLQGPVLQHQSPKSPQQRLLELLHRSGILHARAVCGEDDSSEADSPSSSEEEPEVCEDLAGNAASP
In short: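 Transient HepG2 transfection, NR-Gal4 chimera driving GAL4-UAS reporters; 24 h compound exposure; total RNA, oligo(dT) RT, PCR, fluorescent primer extension, capillary electrophoresis. Upward direction vs DMSO control.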

[19] = BSK_3C_Vis: BioMAP Diversity Plus: 3C Assay for Morphology Visualization (AID 2283025); details: primary human endothelial cells (HUVEC);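 also: fitted both ways so gain or loss versus DMSO counts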
In short: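 Morphology read by light microscopy serves as a background control for the multiplexed 3C assay in human umbilical vein endothelial cells, taken 24 h after dosing, with DMSO as the negative control and bidirectional curve fitting.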

[20] = read-out: Pselectin, SELP (gene 6403); test: BSK_4H_Pselectin: BioMAP Diversity Plus: 4H Assay for Pselectin Biomarker Activity (AID 2283026); details: primary human endothelial cells (HUVEC); actives raise or lower the signal
In short: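 Endothelial primary cells (human umbilical vein) are dosed, incubated 24 h, and assayed for surface P-selectin by ELISA; responses in either direction are fitted relative to the DMSO negative control.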

Measured: AC50

Sequence of E-selectin (Homo sapiens) (P16581 whole entry, looked up): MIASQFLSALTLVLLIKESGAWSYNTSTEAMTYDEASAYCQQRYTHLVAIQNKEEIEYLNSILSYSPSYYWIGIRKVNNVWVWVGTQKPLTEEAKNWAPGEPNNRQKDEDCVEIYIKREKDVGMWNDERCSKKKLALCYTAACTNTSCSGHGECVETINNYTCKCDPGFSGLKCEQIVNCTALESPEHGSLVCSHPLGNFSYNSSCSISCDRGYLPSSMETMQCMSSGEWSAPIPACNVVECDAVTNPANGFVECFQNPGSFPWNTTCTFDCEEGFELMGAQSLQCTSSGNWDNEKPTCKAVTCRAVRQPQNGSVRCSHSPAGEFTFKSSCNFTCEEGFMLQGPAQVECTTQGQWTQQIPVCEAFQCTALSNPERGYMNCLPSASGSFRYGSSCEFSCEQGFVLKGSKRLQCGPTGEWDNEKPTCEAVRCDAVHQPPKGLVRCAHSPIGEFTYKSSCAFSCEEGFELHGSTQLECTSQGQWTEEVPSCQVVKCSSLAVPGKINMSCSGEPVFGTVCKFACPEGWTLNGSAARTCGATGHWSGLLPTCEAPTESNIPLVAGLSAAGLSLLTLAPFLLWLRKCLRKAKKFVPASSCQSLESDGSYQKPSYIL

C=CC(=O)NCNC(=O)C=C
not listed: [15] | [16] | [17] | [18] | [19] | [20]
inactive: all other assays above

CC(C)(O)C(=O)Nc1ccc([N+](=O)[O-])c(C(F)(F)F)c1
active: [17] 22.8 µM and 28.1 µM and 15.6 µM
inactive: [1] | [15] | [16] | [17] | [18] | [2] | [3] | [4] | [5] | [6] | [7] | [8] | [9] | [10] | [11] | [12] | [14]

Cc1cc(O)ccc1Cl
not listed: [1] | [13] | [19] | [20]
inactive: all other assays above

Oc1c(Cl)c(Cl)c(Cl)c(Cl)c1Cl
inactive: [1] | [16] | [17] | [18] | [5] | [7] | [8] | [9] | [11] | [14]
active: [2] 14 µM and 10.8 µM | [3] 13.8 µM and 21.4 µM | [4] 13.7 µM | [5] 7.96 µM | [6] 14.7 µM and 13.5 µM | [7] 20 µM | [8] 34.5 µM | [9] 9.71 µM | [10] 15.4 µM and 13 µM | [11] 26.1 µM | [12] 10.2 µM and 9.07 µM | [13] 4.33 µM and 28.2 µM | [14] 20 µM

C=CC(N)=O
active: [16] 157 µM | [17] 15.8 µM
not listed: [15] | [18]
inactive: all other assays above

COS(=O)(=O)OC
not listed: [15] | [19]
inactive: all other assays above

Source: PubChem BioAssay (EPA / NIEHS)
